This is a sample that favours compounds with a hit; in the whole collection about 3.5% have one here.
UGM FP inh – M. tuberculosis UGM enzyme inhibitors, primary screen, biochemical, fluorescence polarization, single point. UDP-galactopyranose mutase (Mycobacterium tuberculosis (strain ATCC 25618 / H37Rv)), …. purified UGM, fluorescence polarization probe displacement. inhibition, % at 10 µM. 320,000 tested, 0.06% active. AID 504406, 2011; in the data active = inhibition above about 10%, passing the limit was not always enough
Target sequence (P9WIQ1 whole entry, looked up): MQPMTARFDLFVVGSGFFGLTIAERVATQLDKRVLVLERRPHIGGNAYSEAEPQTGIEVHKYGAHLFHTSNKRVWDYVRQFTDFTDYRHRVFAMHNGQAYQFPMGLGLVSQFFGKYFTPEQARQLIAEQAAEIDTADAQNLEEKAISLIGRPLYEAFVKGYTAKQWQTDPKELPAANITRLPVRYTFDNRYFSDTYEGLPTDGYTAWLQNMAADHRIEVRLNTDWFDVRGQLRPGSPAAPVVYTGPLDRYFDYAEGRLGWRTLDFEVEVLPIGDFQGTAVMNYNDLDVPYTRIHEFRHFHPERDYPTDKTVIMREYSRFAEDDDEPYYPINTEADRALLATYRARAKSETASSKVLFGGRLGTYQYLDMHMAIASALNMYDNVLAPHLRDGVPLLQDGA
FBA Mtb inh – Mtb FBA enzyme inhibitors, primary screen, biochemical, fluorescence, strain H37Rv. inhibition, % at 1 µM. 360,000 tested, 2.3% active. AID 588726, 2011. purified M. tuberculosis FBA, fluorescence read-out; in the data active = inhibition above about 27%;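 note: 0% = vehicle and 100% = reference inhibitor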
Mtb betalactam – beta-lactam sensitization of Mtb H37Rv, H37Rv; 330,000 tested, 0.27% active; AID 434955, 2010; inhibition, % at 25 µM; M. tuberculosis H37Rv growth with meropenem, percent inhibition; call rule not given here;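 note: growth measured after seven days incubation then overnight dye step; 0% = bacteria only wells and 100% = bacteria with antibiotic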
GDH-TPI inh – GDH-TPI coupling enzyme inhibitors, primary screen, artefact control for M. tuberculosis FBA inhibitor project, biochemical, absorbance, full deck. inhibition, % at 4.8 µM. GDH-TPI coupled enzyme counterscreen, NADH absorbance. AID 588335, 2011. 360,000 tested, 1.2% active; in the data active = inhibition above about 30%;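 note: 0% = DMSO wells and 100% = wells lacking the enzyme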
Rv3671c inh – Rv3671c serine protease inhibitors, primary screen, biochemical, fluorescence polarization, M. tuberculosis H37Rv. P9WHR9. inhibition, % at 5.96 µM. 320,000 tested, 0.048% active; in the data active = inhibition above about 38%;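 note: extracellular domain of Rv3671c used as enzyme; 0% = enzyme with DMSO and 100% = no enzyme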
Starred values were filed as active, the others as inactive; nt = no result shown; + = active, no number.

SMILES	UGM FP inh	FBA Mtb inh	Mtb betalactam	GDH-TPI inh	Rv3671c inh
COc1cccc(Oc2ccc(OC)cc2C(=O)O)c1	4	-1	-5	-1	11
NS(=O)(=O)c1ccc(NC(=O)/C=C/c2ccc3c(c2)OCO3)cc1	0	22	2	36*	-22
COc1ccc2cc(S(=O)(=O)c3ccccc3)c(=O)oc2c1	-1	+	-7	36*	1
CCc1ccccc1N(CC(=O)NC(C)C)C(=O)CCC(=O)Nc1nccs1	0	0	0	3	-6
COc1ccc(C2=NN(C(=O)c3ccco3)C(c3cccs3)C2)cc1OC (stereo not drawn)	nt	-2	nt	38*	nt
Cc1ccc(NC(=O)C2CCN(S(=O)(=O)c3c(C)noc3/C=C/N(C)C)CC2)cc1	4	0	-1	45*	-13
Cc1c(CN2CCCCC2C)c(=O)n(-c2ccccc2)n1C (stereo not drawn)	3	2	-5	1	6
CC(=O)c1ccc(N2CCN(C(=O)c3ccc4[nH]c(C)c(C)c4c3)CC2)cc1	-2	5	-2	35*	4
CN1CCSc2ccc(C(=O)NCc3ccccc3F)cc21	-4	137*	-5	4	3
O=NN(CC(=O)NN=CC=Cc1ccccc1)CC(=O)NN=CC=Cc1ccccc1	nt	3	nt	nt	nt
COC(=O)c1[nH]c2cc(OC)c(OC)cc2c1NC(=O)c1cccc(OC)c1	-3	-2	20	32*	-2
CNc1nnc(-c2ccc(N(C)C)cc2)s1	-1	+	3	46*	-2
O=C(c1cnc2sccn2c1=O)N(Cc1ccccc1)c1ccccn1	3	0	-2	33*	-3
Oc1[nH]c2ccccc2c1/C=N/c1nccs1	3	-2	8	31*	-7
CCNC(=S)N/N=C/c1ccco1	3	2	95	19	5
O=c1[nH]c(-[n+]2ccc3ccccc3c2)c(/C=N/N=C(\[O-])c2ccccc2)s1	3	3	11	31*	10
Cc1ccc(C)c(NC(=O)NNC(=O)c2cc3ccccc3cc2O)c1	-4	-2	3	3	4
C/C(=N\NC(=O)c1cc(-c2ccccc2C)nc2ccccc12)c1cccnc1	1	-2	9	-1	nt
COc1ccc(C)c2sc(N(CCN(C)C)C(=O)/C=C/c3cccs3)nc12	1	0	98	31*	-7
CSc1ccc(/C=N/n2c(C)cc(C)cc2=O)cc1	0	0	3	33*	-1
COc1cc(NC(=O)c2ccc3c(c2)OCO3)ccc1NC(=O)c1ccco1	-1	0	-2	42*	-3
COc1ccc(-n2c(C)cc(/C=C3\C(=N)N4N=C(CC(=O)N5CCOCC5)SC4=NC3=O)c2C)cc1	2	-2	1	46*	-14
Clc1cccc(Cl)c1/C=C/c1ccn[nH]1	4	2	8	-1	-4
O=C(N/C(=C\c1ccc(Cl)cc1)C(=O)N1CCOCC1)c1ccc([N+](=O)[O-])cc1	2	-4	5	2	2
CCN1CCN(c2ccc(S(=O)(=O)N3CCOCC3)cc2NC(=O)/C=C/c2ccc(OC)c(OC)c2)CC1	-3	5	6	34*	5
SMILES	UGM FP inh	FBA Mtb inh	Mtb betalactam	GDH-TPI inh	Rv3671c inh
COCCNC(=O)c1cc2cc3ccc(OC)cc3nc2o1	2	+	-2	22	-4
N#CC(C#N)=Cc1cccnc1	1	0	-3	6	5
CCOC(=O)/C(C#N)=N/Nc1ccc(S(=O)(=O)Nc2cc(OC)nc(OC)n2)cc1	3	-8	0	38*	-7
COc1cc2ccccc2cc1C(=O)N/N=C/c1ccc2c(c1)OCO2	-2	4	9	42*	nt
CC(Oc1ccccc1Cl)C(=O)Nc1ccc(S(=O)(=O)Nc2nccs2)cc1 (stereo not drawn)	nt	3	-10	0	9
Cc1nn(-c2ccccc2)c(Cl)c1C(=O)NCC1CCCO1 (stereo not drawn)	14*	-1	1	3	-7
COc1cc(OC)cc(-c2c(C#Cc3ccsc3)c3cc(-c4ccc5cc[nH]c5c4)ccc3n2C)c1	-1	19	13	33*	-1
O=c1c(OCc2ccccc2)cccn1Cc1ccccc1	nt	1	nt	1	nt
Cc1nnc(NC(=O)c2ccco2)s1	-2	5	-3	10	9
